Drawing on PubChem BioAssay AID2284078 (EPA ToxCast), this text covers AC50 and outcome for three molecules.

Structures are written as SMILES. Calls of active or inactive are those of the source. Rule for the calls: active = hit-call score of the fitted dose curve at least 0.9, where 1 is the maximum; inactive = score below 0.9.

For this assay, the target named is human CHK1 (CHEK1) CAMK Kinase, CHEK1 (gene 1111) (UniProt O14757). The assay can be described thus: ERF_TW_ENZ_hCHK1: Eurofins (ERF) Enzymatic Radiometric [10 uM ATP] KinaseProfiler LeadHunter Assay for human CHK1 (CHEK1) CAMK Kinase. On the procedure: ERF_TW_ENZ_hCHK1 is a biochemical, single-readout assay that uses extracted gene-proteins in a cell-free assay. Measurements were taken 0.5 hour after chemical dosing in a 96-well plate. See CHK1 Human CAMK Kinase Enzymatic Radiometric Assay [10 uM ATP], Panlabs.ERF_TW_ENZ_hCHK1 is an assay component calculated from the ERF_TW_ENZ_hCHK1 assay. It is designed to measure enzyme activity using a type of enzyme reporter as detected by scintillation counting with radiometry technology.Data from the assay component ERF_TW_ENZ_hCHK1 was analyzed at the assay endpoint, ERF_TW_ENZ_hCHK1, in the positive analysis fitting direction relative to DMSO as the negative control and baseline of activity. Using a type of enzyme reporter, loss-of-signal activity can be used to understand changes in enzymatic activity as they relate to gene CHEK1. To generalize the intended target to other relatable targets, this assay endpoint is annotated to the kinase intended target family, where the subfamily is serine/threonine kinase.
human CHK1 (CHEK1) CAMK Kinase, CHEK1 (gene 1111), sequence (O14757 whole entry, looked up): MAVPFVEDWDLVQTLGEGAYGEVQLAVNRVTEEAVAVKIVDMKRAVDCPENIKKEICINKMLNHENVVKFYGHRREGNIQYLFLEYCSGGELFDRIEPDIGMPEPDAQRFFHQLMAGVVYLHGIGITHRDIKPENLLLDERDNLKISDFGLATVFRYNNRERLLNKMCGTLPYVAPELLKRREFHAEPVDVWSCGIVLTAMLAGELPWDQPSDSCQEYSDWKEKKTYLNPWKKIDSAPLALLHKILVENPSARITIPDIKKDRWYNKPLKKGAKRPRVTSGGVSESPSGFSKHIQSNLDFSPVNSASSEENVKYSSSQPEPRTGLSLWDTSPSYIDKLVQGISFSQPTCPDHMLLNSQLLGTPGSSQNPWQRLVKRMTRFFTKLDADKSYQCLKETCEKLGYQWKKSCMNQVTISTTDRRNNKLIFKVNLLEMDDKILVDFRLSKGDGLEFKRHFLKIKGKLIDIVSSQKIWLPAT
CHK1 (h) is incubated with 8 mM MOPS pH 7.0, 0.2 mM EDTA, 200 uM […], 10 mM MgAcetate and [gamma-33P]-ATP (specific activity and concentration as required). The reaction is initiated by the addition of the Mg/ATP mix. After incubation for 40 minutes at room temperature, the reaction is stopped by the addition of phosphoric acid to a concentration of 0.5%. An aliquot of the reaction is then spotted onto a filter and washed four times for 4 minutes in 0.425% phosphoric acid and once in methanol prior to drying and scintillation counting. Test Sample Requirements: Compound should be supplied in 100%DMSO. We require a stock solution at a concentration of at least 50x higher than the Final Assay Concentration of your cpd. A 10mM stock is also acceptable. When ordering fewer than 60 kinase assays, we need 120uL of 50x concentrated stock. For more than 60 assays, we need 420uL of 50xcc stock. Please apply the conversion if you provide 10mM stock solution or compounds in powder form (pre-weighed is required). From 50 cpds supplied as solids, the TAT will be extended.
In general, AC50 refers to the concentration at which the activity in the assay is half-maximal. For the molecule `COc1cc(/C=C/C(=O)CC(=O)/C=C/c2ccc(O)c(OC)c2)ccc1O`, the AC50 was 2590 nM (active).
For `O=C(/C=C/c1ccc(O)cc1)CC(=O)/C=C/c1ccc(O)cc1`, the AC50 is 2950 nM (active).
For the molecule `COc1cc(CCC(=O)CC(=O)CCc2ccc(O)c(OC)c2)ccc1O`, the result was inactive.
